The results in this text go back to PubChem BioAssay AID504727 (Broad Institute, 2011).

Where “and” joins values, the source holds several entries; their conditions need not be identical. Equal entries are not always repeated. Calls of active or inactive are those of the source.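 Rule for the calls: active = fitted half-maximal concentration AC50 at or below ten times the highest valid tested dose, with signal falling as DNA is displaced (actives reach about 34 µM in these data); inconclusive = flat fit at moderate signal loss, or poor fit quality; inactive = the rest, including signal rising instead of falling.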

The AC50 is the concentration at which the activity in the assay is half-maximal.

This test in a line: acridine orange-DNA binding displacement – biochemical, fluorescence polarization, cherry-picked samples, set 2, artefact control for KSHV LANA DNA-binding inhibitor project, dose response (AID 504727). The note with it: series mostly up to 35 µM. In general terms: In fluorescence polarisation assays a small probe gives low polarisation when free and higher when bound to something large.
`O=C(O)c1ccc2c(c1)C(=O)/C(=C\c1ccco1)C2=O`: the AC50 result was “inactive”.

Turning to `C=C1c2cccc(O)c2C(O)=C2C(=O)[C@]3(O)C(O)=C(C(N)=O)C(=O)[C@@H](N(C)C)[C@@H]3[C@@H](O)[C@H]12`, the AC50 result was “inactive”.

For `O=C(O)/C=C/C(=O)Nc1ccc(Cc2ccc(NC(=O)/C=C/C(=O)O)cc2)cc1`, the AC50 entry was “inactive”.

As to `CC(C)=C1C2C=CC1C(C(=O)Nc1cc(C)ccc1C)C2C(=O)O` (stereo not drawn), the AC50 entry is “inactive”.

Take `O=C(CCN1C(=O)/C(=C\c2ccco2)SC1=S)Nc1ccc(C(=O)O)c(O)c1`: the AC50 entry is “inactive”.

`COc1ccc(NS(=O)(=O)c2ccc(C)c(C(=O)N(C)Cc3ccc(OC)cc3OC)c2)cc1`: the AC50 entry is “inactive”.

Turning to `CCc1sc(C(=O)NNC(=O)CNC(=O)c2ccccc2F)cc1C`, the AC50 result is “inactive”.

On to `NC(=S)N/N=C/c1ccc(-c2ccc([N+](=O)[O-])cc2)o1`, for which the AC50 entry is “inactive”.

In the case of `CCOC(=O)N1CCN(C(=S)NC(=O)c2cccc(OC)c2)CC1`, the AC50 entry was “inactive”.

For the molecule `CCN1/C(=C2/SC(=S)N(NC(C)=O)C2=O)Sc2ccc(OC)cc21`, the AC50 was 18.8 µM (active).

Take `CC(C)c1ccc(CNc2ccc([N+](=O)[O-])cn2)cc1`: the AC50 result is “inactive”.

As for `O=C(Nc1cc(Cl)ccc1-n1cncn1)c1cccs1`, the AC50 result was “inactive”.

With `Cc1cc[n+](-c2[nH]c(=O)sc2/C=N/N=C(\[O-])c2ccccc2)cc1C`, the half-maximal activity concentration (AC50) is 12.9 µM (active).

`CCC(C)[C@H](NC(=O)[C@@H]1Cc2ccccc2CN1)C(=O)Nc1ccc2c(c1)OCO2` (stereo partly drawn): the AC50 result was “inactive”.

Turning to `O=C1C=CC2=C3c4cc(O)c(O)cc4CC3(O)COC2=C1O` (stereo not drawn), the AC50 result is “inactive”.

`COc1ccc(Cn2nnc3c(=O)[nH]c(C4CCCN(C(=O)c5ccccc5)C4)nc32)cc1` (stereo not drawn): the AC50 result is “inactive”.

With `NNC(=S)Nc1ccc(S(=O)(=O)N2CCOCC2)cc1`, the AC50 result was “inactive”.

`CC1Cc2ccccc2N1C(=O)CCS(=O)(=O)c1cccs1` (stereo not drawn): the AC50 result is “inactive”.

In the case of `O=C(OCC(=O)N1N=C(c2ccc(Cl)cc2)CC1c1ccco1)c1cccnc1` (stereo not drawn), the AC50 result was “inactive”.

For the molecule `COc1cc(C(=O)O)cc(NC(=O)c2ccco2)c1OC`, the AC50 result was “inactive”.

On to `Cc1cccc(N2C(=O)c3cccc4c(N(C)CCO)ccc(c34)C2=O)c1`, for which the AC50 result is “inactive”.

On to `CCOc1ccc(C(C)NC(=O)c2ccccc2OCc2c(C)noc2C)cc1OCC` (stereo not drawn), for which the AC50 result was “inactive”.

`CCc1noc(C)c1C(=O)N1CCCC(N2CCN(c3ccc(F)cc3)CC2)C1` (stereo not drawn): the AC50 result is “inactive”.

Regarding `CCCc1nc(SC)[nH]c(=O)c1C`, the AC50 entry is “inactive”.

On to `CN(C)S(=O)(=O)c1cccc(N2C(=O)CC3(CCCCC3)CC2=O)c1`, for which the AC50 entry was “inactive”.

As for `CCOC(=O)CN1NC2(CCCCCC2)NC1=S`, the AC50 entry is “inactive”.

Consider `COc1ccc(-c2cc(C(=O)N(C)CCc3ccc(OC)c(OC)c3)c3ccccc3n2)cc1`, for which the AC50 entry was “inactive”.

For the molecule `Cc1nnc(NC(=O)CN2C(=O)NC3(CCCC3)C2=O)s1`, the AC50 result was “inactive”.

With `c1ccc2[nH]c3cc4ncnc4cc3nc2c1`, the concentration at half-maximal activity (AC50) was 11.7 µM (active).

As for `COc1ccccc1C(=O)NCC(=O)OCC(=O)N(CC(C)C)c1c(N)n(Cc2ccccc2)c(=O)[nH]c1=O`, the AC50 entry was “inactive”.

For `COc1ccc(-c2cc(C(F)(F)F)n3ncc(C(=O)N4CCCCC4c4cccnc4)c3n2)cc1` (stereo not drawn), the AC50 result was “inactive”.

`COc1ccccc1CNC(=O)CCS(=O)(=O)c1cccs1`: the AC50 entry was “inactive”.

`O=C1c2cccc3c(O)ccc(c23)C(=O)N1Cc1ccco1`: the AC50 is 1.19 µM (active).

`COc1cc(NC(=O)c2ccc(CNc3c(N4CCCC4)c(=O)c3=O)cc2)cc(OC)c1OC`: the AC50 result was “inactive”.

As for `Nc1ccccc1C(=O)N1O[C@@H]2C=C[C@H]1CC2`, the AC50 result is “inactive”.

`C[n+]1c2cc(N)ccc2cc2ccc(N)cc21`: the AC50 was 1.66 µM (active) and 2.31 µM (active).

Turning to `O=C(O)C(Cc1ccccc1)N1C(=O)/C(=C/C=C/c2ccco2)SC1=S` (stereo not drawn), the AC50 entry is “inactive”.

On to `CCOC(=O)C1Nc2ccc(C(=O)O)cc2C2C=CCC12` (stereo not drawn), for which the AC50 entry was “inactive”.
